The values that follow come from PubChem BioAssay.

A short description of test [1]: HepG2 liver cancer cell viability effects, profiling panel, resazurin fluorescence, 24 h, PK04 Diversity Set (AID 1172). Note: test concentration not given here. Conditions: higher = more signal. In general terms: The colour change of resazurin is a common sign of viable cells or microbes.
The nature of test [2]: basal S. cerevisiae growth modulation, no modifier, primary screen, OD600, strain BY4716, 24 h, basal condition (AID 1173). Conditions: OD600, 24 h, higher = more signal, called active from +8 up or from −8 down.
Test [3] is described as follows: MM1S myeloma cell viability, profiling panel, resazurin fluorescence, basal, 24 h, PK04 Diversity Set (AID 1174).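 Note: MM1S multiple myeloma cell line; test concentration not given here.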 Conditions: higher = more signal, called active from +8 up or from −8 down.
The target of test [4] is Dihydroorotate dehydrogenase (quinone), mitochondrial (Plasmodium falciparum (isolate 3D7)) (UniProt Q08210). In words: PfDHODH enzyme inhibitors, primary screen, biochemical, C-terminal His tag, absorbance 600 nm (AID 1175).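 Note: recombinant parasite enzyme with a five histidine tag at its C terminus; test concentration not given here.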 Conditions: DCIP absorbance 600 nm, higher = more signal, called active from +8 up or from −8 down.
The nature of test [5]: P. aeruginosa biofilm formation inhibitors, primary screen, strain PAO1, LB-PBS medium, absorbance 600 nm (AID 1176). Note: test concentration not given here. Conditions: P. aeruginosa PAO1 growth/biofilm, A600, 12 h; higher = more signal.
Test [6] in a line: S. cerevisiae RM11-1a growth modifiers, primary screen, strain RM11-1a, OD600, basal, 24 h (AID 1177).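 Note: cultures grown under basal conditions with no added stressor; test concentration not given here.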 Conditions: OD600, 24 h, higher = more signal, called active from +8 up or from −8 down.
A short description of test [7]: E. coli acrAB mutant growth effects, primary screen, E. coli filamentation inducers, strain DRC39, OD650, 24 h (AID 1178).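 Note: growth measured as culture turbidity by optical density at 650 nm; test concentration not given here.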 Conditions: higher = more signal, called active from +8 up or from −8 down.
Test [8] is described as follows: E. coli acrAB mutant growth effects, primary screen, E. coli filamentation inducers, strain DRC39, OD650, 48 h (AID 1179).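 Note: screen aims at cell division blockers that make cells filament.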 Conditions: E. coli DRC39 delta-acrAB growth, higher = more signal, called active from +8 up or from −8 down.
Test [9] is described as follows: RPMI8226 myeloma cell viability, profiling panel, resazurin fluorescence, basal, 24 h, PK04 Diversity Set (AID 1180).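 Note: RPMI8826 multiple myeloma cell line at 5000 cells per well; test concentration not given here.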 Conditions: higher = more signal.
Test [10] deals with E3 ubiquitin-protein ligase XIAP (Homo sapiens) (UniProt P98170). In words: XIAP binders, primary screen, biophysical, small-molecule microarray, fluorescence 635 nm (AID 1181).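 Note: score merges 667 nm emission and signal to noise over triplicate slides.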 Conditions: small-molecule microarray binding, higher = more signal.

Active and inactive are the calls of the source. Unless noted, the rule behind the calls is not given here.

Sequence of Dihydroorotate dehydrogenase (quinone), mitochondrial (Plasmodium falciparum (isolate 3D7)) (Q08210 whole entry, looked up): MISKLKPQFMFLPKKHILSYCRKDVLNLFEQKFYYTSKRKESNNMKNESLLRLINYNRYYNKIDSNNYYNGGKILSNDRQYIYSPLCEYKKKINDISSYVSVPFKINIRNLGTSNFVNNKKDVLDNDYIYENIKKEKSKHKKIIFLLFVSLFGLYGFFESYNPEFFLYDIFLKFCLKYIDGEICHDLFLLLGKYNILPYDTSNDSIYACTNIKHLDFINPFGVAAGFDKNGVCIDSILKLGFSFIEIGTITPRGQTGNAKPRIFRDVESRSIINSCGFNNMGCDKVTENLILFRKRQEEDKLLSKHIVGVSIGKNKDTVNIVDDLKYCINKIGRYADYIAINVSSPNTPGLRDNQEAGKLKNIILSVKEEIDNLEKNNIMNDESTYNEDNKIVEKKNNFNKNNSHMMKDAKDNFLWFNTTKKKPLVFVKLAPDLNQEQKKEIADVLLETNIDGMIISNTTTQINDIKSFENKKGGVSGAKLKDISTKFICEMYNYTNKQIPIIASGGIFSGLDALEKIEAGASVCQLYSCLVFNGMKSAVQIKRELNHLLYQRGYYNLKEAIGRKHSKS
Sequence of E3 ubiquitin-protein ligase XIAP (Homo sapiens) (P98170 whole entry, looked up): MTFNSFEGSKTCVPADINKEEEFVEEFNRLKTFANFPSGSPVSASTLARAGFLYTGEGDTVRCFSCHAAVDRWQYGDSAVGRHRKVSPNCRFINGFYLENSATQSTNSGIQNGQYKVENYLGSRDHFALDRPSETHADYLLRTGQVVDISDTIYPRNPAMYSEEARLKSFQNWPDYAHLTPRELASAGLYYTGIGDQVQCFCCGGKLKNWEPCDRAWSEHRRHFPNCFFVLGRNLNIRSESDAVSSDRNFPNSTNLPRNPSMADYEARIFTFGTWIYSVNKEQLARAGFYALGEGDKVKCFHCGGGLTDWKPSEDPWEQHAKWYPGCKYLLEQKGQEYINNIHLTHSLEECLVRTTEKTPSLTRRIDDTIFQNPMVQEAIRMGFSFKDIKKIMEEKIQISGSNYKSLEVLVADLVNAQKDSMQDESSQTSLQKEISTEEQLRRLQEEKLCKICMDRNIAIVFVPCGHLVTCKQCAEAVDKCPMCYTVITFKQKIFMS

Turning to `CC(C)(C)N1C(=O)[C@H]2[C@H]3[C@H](O)[C@H](O)CC(=NNC(=O)OCc4ccccc4)[C@H]3CC[C@H]2C1=O`, the z-score was -0.558 in [1]; -4.15 (inactive) in test [2]; 0.0137 (inactive) in [3]; 0.118 (inactive) in [5]; -0.589 (inactive) in test [6]; 0.352 (inactive) in test [7]. In addition, the z-score in test [8] was -0.645 (inactive); in test [9] it was -0.198. Further, the composite z-score in [4] is -2.25 (inactive); in test [10] it was 0.0282.

For `COC(=O)CC=C[C@@H](C)[C@@H](C=NOC(C)CN1CCCCc2nc(C)c(C)cc21)NS(=O)(=O)c1ccc(C)cc1` (stereo not given in full), the z-score was -0.194 in [1]; 0.434 (inactive) in test [2]; -0.71 (inactive) in [3]; 0.0525 (inactive) in [5]; -0.472 (inactive) in test [6]; 0.424 (inactive) in test [7]. Further, the values for the z-score in test [8] and in test [9] were 0.607 (inactive) and 0.0077, respectively. Besides, the composite z-score in [4] is -0.069 (inactive); in [10], -0.244.

As for `C[C@@H]1C=CCC(=O)OC[C@H](C)C(=O)N[C@@H](Cc2ccccc2)C(=O)OC1`, the z-score was -0.42 in test [1]; -1.13 (inactive) in [2]; 0.489 (inactive) in [3]; -0.355 (inactive) in test [5]; -0.868 (inactive) in test [6]; 0.0826 (inactive) in test [7]. Moreover, the results for the z-score in test [8] and in test [9] were -0.0419 (inactive) and 0.394, respectively. Also, the composite z-score in test [4] was -2.99 (inactive); in [10], -0.0669.

With `COc1cccc([C@H]2Oc3ccc(OC)cc3C(=NO[C@@H](C)c3cc(-c4c(C)cc(C)cc4C)no3)[C@@H]2O)c1`, the z-score in [1] was -0.406; in test [2], 1.18 (inactive); in test [3], 0.0117 (inactive); in test [5] it was 0.523 (inactive); in test [6] it was 1.96 (inactive); in test [7], 0.243 (inactive). Further, the z-score in test [8] is -1.43 (inactive); in test [9], -0.116. Further, the composite z-score in test [4] is -2.77 (inactive); in test [10], -0.336.

With `O=C(NN=C1C[C@@H](O)[C@@H](O)[C@@H]2[C@@H]3C(=O)N(c4ccc(F)cc4F)C(=O)[C@@H]3CC[C@H]12)OCc1ccccc1`, the z-score in [1] is 2.08; in test [2] it was -0.814 (inactive); in test [3], 1.23 (inactive); in [5] it was -0.258 (inactive); in test [6], -1.35 (inactive); in [7] it was 0.574 (inactive). Further, the figures for the z-score in [8] and in test [9] were 0.573 (inactive) and 0.86, respectively. Further, the figures for the composite z-score in [4] and in [10] were -0.25 (inactive) and -0.152, respectively.

For `CC(=O)OC[C@H]1O[C@H](CC=NO[C@H](C)c2cn([C@@H]3COC[C@H]3O)nn2)C=C[C@@H]1OC(C)=O`, the z-score in [1] was -0.648; in [2], -0.199 (inactive); in test [3] it was 0.134 (inactive); in test [5] it was 0.441 (inactive); in test [6], -1.9 (inactive); in test [7], -0.716 (inactive). The z-score in test [8] is -0.743 (inactive); in test [9], 0.0142. In addition, the results for the composite z-score in test [4] and in test [10] were -1.64 (inactive) and -0.0447, respectively.

With `O=C1C2=CC[C@H]3C(=O)N(C4CCCCC4)C(=O)[C@H]3[C@H]2[C@H](O)[C@@H]2O[C@H]12`, the z-score in test [1] was -3.76; in test [2], -5.74 (inactive); in [3] it was -7.88 (inactive); in [5], -0.2 (inactive); in test [6] it was -1.83 (inactive); in [7], 0.0488 (inactive). Besides, the values for the z-score in test [8] and in test [9] were -1.02 (inactive) and -4.05, respectively. Moreover, the composite z-score was -3.96 (inactive) in test [4] and 0.0694 in [10].

Take `CC(CCN1CCCc2nc(C)c(C)cc21)=NO[C@H](C)c1cn([C@@H]2COC[C@H]2O)nn1`: the z-score in test [1] was -0.537; in test [2] it was 0.593 (inactive); in [3], -0.144 (inactive); in test [5], -0.525 (inactive); in test [6] it was 0.836 (inactive); in test [7] it was 0.973 (inactive). Further, the results for the z-score in test [8] and in [9] were 0.741 (inactive) and -1.6, respectively. Moreover, the figures for the composite z-score in test [4] and in test [10] were -0.0105 (inactive) and 0.0264, respectively.

Regarding `CCOC(=O)[C@H](Cc1ccccc1)NC(=O)CCC1CC(OC(=O)NCCc2ccc(F)cc2)CC2(CCCC(COC(=O)NCc3cccc(C(F)(F)F)c3)O2)O1` (stereo not given in full), the z-score was 0.134 in test [1]; -0.0427 (inactive) in [2]; 0.853 (inactive) in [3]; 0.544 (inactive) in [5]; 0.322 (inactive) in test [6]; 0.141 (inactive) in [7]. Moreover, the z-score in test [8] is 0.0159 (inactive); in [9], 0.864. Further, the composite z-score in [4] is -0.276 (inactive); in test [10], -0.102.

In the case of `C[C@H]1C=CCC(=O)OC[C@H](C)C(=O)N2CCC[C@H]2C(=O)OC1`, the z-score was 0.976 in test [1]; -0.18 (inactive) in test [2]; -0.0106 (inactive) in [3]; -0.455 (inactive) in [5]; 0.73 (inactive) in [6]; 0.0678 (inactive) in test [7]. Moreover, the z-score in test [8] is 0.205 (inactive); in [9] it was 0.818. Also, the composite z-score in test [4] was -0.441 (inactive); in [10], -0.102.

Turning to `CO[C@H]1COC(=O)[C@H](C)COC(=O)[C@H](C)NC(=O)CC=C[C@H]1C`, the z-score in [1] is 0.377; in test [2] it was -1.32 (inactive); in [3], 1.13 (inactive); in test [5], -0.826 (inactive); in test [6] it was -0.419 (inactive); in test [7] it was 0.91 (inactive). For the same compound, the z-score is -0.193 (inactive) in test [8] and 1.03 in test [9]. For the same compound, the composite z-score in test [4] was 0.0315 (inactive); in test [10], -0.0525.

Take `CON=C1c2cc(OC)ccc2O[C@H](c2cccc(OC)c2)[C@H]1O`: the z-score in [1] is 0.291; in test [2] it was -5.98 (inactive); in test [3], 0.322 (inactive); in test [5], -0.455 (inactive); in test [6] it was -0.175 (inactive); in test [7], 0.489 (inactive). The z-score is 0.957 (inactive) in [8] and 0.411 in test [9]. Besides, the figures for the composite z-score in test [4] and in test [10] were -0.469 (inactive) and 0.418, respectively.

`CCOC(=O)[C@H](Cc1ccccc1)NC(=O)CCC1CC(OC(=O)NCc2ccc3c(c2)OCO3)CC2(CCCC(COC(=O)NCCOc3ccccc3)O2)O1` (stereo not given in full): the z-score in test [1] is 0.425; in [2], -1.24 (inactive); in test [3], 0.975 (inactive); in test [5], -0.102 (inactive); in test [6], 0.0995 (inactive); in [7], 0.662 (inactive). Moreover, the values for the z-score in [8] and in test [9] were 0.181 (inactive) and 0.579, respectively. Also, the composite z-score in test [4] was -1.76 (inactive); in [10], -0.0832.
